Inconclusive results are not listed. A call without a number means that no potency is given here. Active and inactive are the calls of the source. Calls come from the whole dose curve.
Test: qHTS assay to identify small molecule agonists of H2AX - cell viability counter screen (AID 1224847); note: nearly all actives have a fitted effect of over 30% in size
Conditions: CHO-K1 viability, CellTiter-Glo luminescence, 3 h; series mostly up to 154 µM
Description: National Center for Advancing Translational Sciences [NCATS]
NIH Chemical Genomics Center [NCGC]
U.S. Environmental Protection Agency [EPA]
National Institutes of Environmental Health Sciences [NIEHS]
National Toxicology Program [NTP]
U.S. Food and Drug Administration [FDA]
HTRF phospho-H2AX (Ser139) assay (Cisbio Bioassays, US) enables the quantitative detection of the histone variant H2AX when phosphorylated on serine 139. When double-stranded DNA breaks, either by ionizing radiation or endogenous physiological processes, H2AX becomes phosphorylated at Ser139. This phospho-Ser139 serves as a sensitive biomarker for the detection of such breaks, localizing the site of DNA repair. So, HTRF phospho-H2AX Ser139 is a pertinent assay to study genome stability, the cell cycle, DNA repair, and it serves as a biomarker for cancer, and to understand aging. Wild type CHO-K1 cells were used to identify the inducers of Phospho-H2AX Ser 139 from the Tox21 compound collections. Also cytotoxicity of the Tox21 10K compound library against the CHO-K1 cell line was tested by measuring the cell viability using CellTiter-Glo assay (Promega, Madison, WI).
Tox21 Assay Protocol Summary:
The CHO-K1 cells suspended in culture medium containing 10% FBS were dispensed at 1000 cells/ 3 ul/well in 1536-well white wall/solid bottom plates (Greiner Bio-One North America, NC) using a Multidrop Combi (Thermo Fisher Scientific Inc., Waltham, MA). After the assay plates were incubated at 37C overnight, 23 nl of compounds at 15 concentrations (from 5-48 columns) or positive control (from 1 to 4 columns) were transferred to the assay plates using a Pintool station (Wako, San Diego, CA) into each well resulting in a final DMSO concentration of 0.76%. After 3hr incubation at 37C, 3 uL/well CellTiter-Glo luminescent cell viability reagent (Promega Corporation, Madison, WI) was added using a Flying Reagent Dispenser (FRD) (Aurora Discovery, CA). After incubation at room temperature for 30 min, the luminescence intensity was read using a ViewLux plate reader (PerkinElmer, Waltham, MA).
Potency is the fitted concentration of half-maximal effect.

Structure (SMILES) | Potency
C=CC(=O)[O-].C=CC(=O)[O-].[Zn+2] | inactive
CCn1cc(C(=O)O)c(=O)c2cc(F)c(N3CCNCC3)cc21 | inactive
CNC(=O)c1cnn(-c2nc(N)c3ncn([C@@H]4O[C@H](CO)[C@@H](O)[C@H]4O)c3n2)c1 | inactive
Cc1c(C)c2c(c(C)c1OC(=O)CCC(=O)OCCO)CC[C@@](C)(CCC[C@H](C)CCC[C@H](C)CCCC(C)C)O2 | inactive
CCCCOc1ccc(OCCCN2CCOCC2)cc1 | inactive
C=COCC(C)C | inactive
COc1cc(Nc2c(C#N)cnc3cc(OCCCN4CCN(C)CC4)c(OC)cc23)c(Cl)cc1Cl | 55.2 µM (active)
CO[C@]1(NC(=O)CSC(F)F)C(=O)N2C(C(=O)O)=C(CSc3nnnn3CCO)CO[C@H]21 | inactive
O=[N+]([O-])c1ccc(Nc2ccc(Nc3ccccc3)c(S(=O)(=O)O)c2)c([N+](=O)[O-])c1 | inactive
CCCCN(CCN(CCCC)C(=O)N1CCOCC1)C(=O)N1CCOCC1 | inactive
CC(C)=CCC/C(C)=C/CC/C(C)=C/C(=O)OCC(=O)[C@@]1(O)CC[C@H]2[C@@H]3CCC4=CC(=O)C=C[C@]4(C)[C@H]3[C@@H](O)C[C@@]21C | inactive
CCCCCCCCCCCCCCN(CCO)CCO | 89.8 µM (active)
O=C(Nc1cccc2c(=O)cc(-c3nn[nH]n3)oc12)c1ccc(OCCCCc2ccccc2)cc1 | inactive
Cc1ccccc1N=C(N)Nc1ccccc1C | inactive
C[C@H]1C[C@H](O)c2ccsc2S1(=O)=O | inactive
CCC1NC(=O)c2cc(S(N)(=O)=O)c(Cl)cc2N1 (stereo not given) | inactive
CC(C)(C)C(=O)C(=O)O | inactive
CN1C(C(=O)Nc2ccccn2)=C(O)c2sccc2S1(=O)=O | inactive
CCCCCCCCCI | inactive
CCCCCC[C@@H](O)C/C=C\CCCCCCCC(=O)OCC(O)CO (stereo not given in full) | inactive

Structure (SMILES) | Potency
CCOC(=O)c1ccccc1C(=C1C=C(Br)C(=O)C(Br)=C1)c1cc(Br)c(O)c(Br)c1 | inactive
CC(=O)Oc1ccc([N+](=O)[O-])cc1CCl | inactive
COc1ccccc1NC(=O)c1cc2ccccc2cc1O | 89.8 µM (active)
CCOC(=O)[C@H](CCc1ccccc1)N[C@@H](C)C(=O)N(CC(=O)O)C1Cc2ccccc2C1 | inactive
Cc1ccc(C(C)(C)O)cc1 | inactive
CS(=O)(=O)c1ccc(-c2cn3ccccc3n2)cc1 | 31 µM (active)
CCc1ccccc1 | inactive
NC1[C@H]2CN(c3nc4c(cc3F)c(=O)c(C(=O)O)cn4-c3ccc(F)cc3F)C[C@@H]12 (stereo not given in full) | inactive
Cc1cc2c(OCC(CNC(C)(C)C)OC(=O)c3ccccc3)cccc2[nH]1 (stereo not given) | inactive
C=C(C)C(=O)OCCCCCCCCCCCCC | inactive
COC(=O)CS | inactive
c1cc(N(CC2CO2)CC2CO2)ccc1Cc1ccc(N(CC2CO2)CC2CO2)cc1 (stereo not given) | inactive
CC(C)=CC(=O)C=C(C)C | inactive
O=C1c2ccccc2C(=O)N1CCc1noc(-c2ccc(CN3CCCCCC3)s2)n1 | 92.3 µM (active)
O=C1CCCCCCCCCCOCCCCO1 | inactive
COc1ccc(OC(=O)N(CC(=O)O)Cc2ccc(OCCc3nc(-c4ccccc4)oc3C)cc2)cc1 | 27.7 µM (active)
CCC(C)(C)OC | inactive
C=C(C)[C@@H]1CCC2=CCC[C@@H](C)[C@]2(C)C1 | inactive
C[C@@]12CCC[C@H]1[C@@H]1CC[C@H]3C[C@@H](O)CC[C@]3(C)[C@H]1CC2 | inactive
Cc1cscn1 | inactive
